Test results from PubChem BioAssay (EPA / NIEHS).
Some compounds were tested as several samples or in several runs, with calls that do not always agree. Activity calls are given as the source filed them. Rule for the calls: active = hit-call score of the fitted dose curve at least 0.9, where 1 is the maximum; inactive = score below 0.9.

Experiments:
[1] = read-out: TIMP metallopeptidase inhibitor 1 (TIMP1), TIMP1 (gene 7076); assay: BSK_hDFCGF_TIMP1: BioMAP Diversity Plus: hDFCGF Assay for TIMP metallopeptidase inhibitor 1 (TIMP1) Biomarker Activity (AID 2283062); settings: primary human foreskin fibroblasts; actives raise or lower the signal
In short: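 Human skin fibroblasts (primary), hDFCGF system; compound exposure 24 h; TIMP-1 by ELISA; bidirectional fit vs DMSO negative control; overt cytotoxicity by SRB in parallel wells.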

[2] = read-out: Monokine induced gamma interferon (MIG), CXCL9 (gene 4283); assay: BSK_hDFCGF_MIG: BioMAP Diversity Plus: hDFCGF Assay for Monokine induced gamma interferon (MIG) Biomarker Activity (AID 2283063); settings: primary human foreskin fibroblasts; actives raise or lower the signal
In short: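 Chemicals were added to primary human foreskin fibroblast cultures, which were sampled 24 h later. MIG levels were then quantified by ELISA and responses fitted in both directions relative to DMSO.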

[3] = read-out: Matrix Metallopeptidase 1 (MMP1), MMP1 (gene 4312); assay: BSK_hDFCGF_MMP1: BioMAP Diversity Plus: hDFCGF Assay for Matrix Metallopeptidase 1 (MMP1) Biomarker Activity (AID 2283064); settings: primary human foreskin fibroblasts; actives raise or lower the signal
In short: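 Human foreskin fibroblasts exposed to chemical for 24 h; MMP1 detected by ELISA, with DMSO as baseline for bidirectional fitting.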

[4] = read-out: Vascular cell adhesion molecule 1 (VCAM1), VCAM1 (gene 7412); assay: BSK_hDFCGF_VCAM1: BioMAP Diversity Plus: hDFCGF Assay for Vascular cell adhesion molecule 1 (VCAM1) Biomarker Activity (AID 2283065); settings: primary human foreskin fibroblasts; actives raise or lower the signal;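 note: VCAM-1 protein level quantified by ELISA after 24 h chemical exposure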
In short: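 Human foreskin fibroblast primary cells, chemical exposure 24 h; VCAM-1 by ELISA; bidirectional fit, DMSO = negative control/baseline.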

[5] = read-out: Plasminogen activator inhibitor-1 (PAI1), SERPINE1 (gene 5054); assay: BSK_hDFCGF_PAI1: BioMAP Diversity Plus: hDFCGF Assay for Plasminogen activator inhibitor-1 (PAI1) Biomarker Activity (AID 2283066); settings: primary human foreskin fibroblasts; actives raise or lower the signal
In short: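 Fibroblasts from human foreskin were treated with test chemical. After 24 h, PAI-1 was measured by ELISA. Activity was fitted in both directions relative to DMSO.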

[6] = read-out: Intercellular Adhesion Molecule 1 (ICAM1), ICAM1 (gene 3383); assay: BSK_KF3CT_ICAM1: BioMAP Diversity Plus: KF3CT Assay for Intercellular Adhesion Molecule 1 (ICAM1) Biomarker Activity (AID 2283067); settings: primary human keratinocytes with fibroblasts; actives raise or lower the signal
In short: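 ICAM-1 levels are measured by ELISA 24 h after dosing a primary human co-culture of keratinocytes and foreskin fibroblasts. Activity in either direction is fitted relative to DMSO vehicle.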

[7] = read-out: Interferon-gamma inducible Protein 10 (IP10), CXCL10 (gene 3627); assay: BSK_KF3CT_IP10: BioMAP Diversity Plus: KF3CT Assay for Interferon-gamma inducible Protein 10 (IP10) Biomarker Activity (AID 2283068); settings: primary human keratinocytes with fibroblasts; actives raise or lower the signal
In short: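 In a primary skin co-culture of keratinocytes and fibroblasts, IP-10 is quantified by ELISA at 24 h after dosing. SRB staining of parallel wells monitors overt toxicity. Curves are fitted both directions against DMSO.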

[8] = BSK_KF3CT_SRB: Viability Assessment in the BioMAP Diversity Plus: KF3CT Assay (AID 2283069); settings: primary human keratinocytes with fibroblasts;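 note: read 24 h after compound addition; fitted for both signal gain and loss against DMSO baseline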
In short: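 Overt cytotoxicity is assessed as total protein by sulforhodamine B staining in parallel human skin co-cultures at 24 h after dosing. DMSO serves as negative control and baseline.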

[9] = read-out: Interleukin-1 alpha (IL1a), IL1A (gene 3552); assay: BSK_KF3CT_IL1a: BioMAP Diversity Plus: KF3CT Assay for Interleukin-1 alpha (IL1a) Biomarker Activity (AID 2283070); settings: primary human keratinocytes with fibroblasts; actives raise or lower the signal
In short: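 Readout is IL-1a level by ELISA, compared bidirectionally with DMSO as baseline. Cells: human keratinocytes co-cultured with foreskin fibroblasts, harvested 24 h post-dose.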

[10] = read-out: TIMP metallopeptidase inhibitor 2 (TIMP2), TIMP2 (gene 7077); assay: BSK_KF3CT_TIMP2: BioMAP Diversity Plus: KF3CT Assay for TIMP metallopeptidase inhibitor 2 (TIMP2) Biomarker Activity (AID 2283071); settings: primary human keratinocytes with fibroblasts; actives raise or lower the signal
In short: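 Chemicals were dosed onto human skin primary co-cultures of keratinocytes and foreskin fibroblasts, and TIMP-2 was measured by ELISA after 24 hours. Activity in either direction was fitted relative to DMSO.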

[11] = read-out: Transforming growth factor beta 1 (TGFb1), TGFB1 (gene 7040); assay: BSK_KF3CT_TGFb1: BioMAP Diversity Plus: KF3CT Assay for Transforming growth factor beta 1 (TGFb1) Biomarker Activity (AID 2283072); settings: primary human keratinocytes with fibroblasts; actives raise or lower the signal
In short: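 KF3CT co-culture (keratinocytes + fibroblasts), 24 h exposure → TGF-b1 ELISA → bidirectional fit, DMSO = baseline. Parallel SRB total-protein staining (0.1% SRB, 10% TCA fixation, 560 nm) for cytotoxicity.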

[12] = read-out: C-C motif chemokine 2 (Homo sapiens) (UniProt P13500); assay: BSK_KF3CT_MCP1: BioMAP Diversity Plus: KF3CT Assay for Monocyte Chemoattractant Protein 1 (MCP1/CCL2) Biomarker Activity (AID 2283073); settings: primary human keratinocytes with fibroblasts; actives raise or lower the signal
In short: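 ELISA readout of MCP-1 after 24 h chemical dosing of a human skin primary co-culture of keratinocytes and foreskin fibroblasts. Activity was fitted in both directions against DMSO.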

[13] = read-out: Matrix Metallopeptidase 9 (MMP9), MMP9 (gene 4318); assay: BSK_KF3CT_MMP9: BioMAP Diversity Plus: KF3CT Assay for Matrix Metallopeptidase 9 (MMP9) Biomarker Activity (AID 2283074); settings: primary human keratinocytes with fibroblasts; actives raise or lower the signal;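 for AC50: MMP9 protein level quantified by ELISA in the co-culture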
In short: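 Values come from bidirectional fitting relative to DMSO of MMP-9 levels, which were measured by ELISA. Measurements were taken 24 h after chemical dosing of a keratinocyte and foreskin fibroblast co-culture.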

[14] = read-out: urokinase plasminogen activator (uPA), PLAU (gene 5328); assay: BSK_KF3CT_uPA: BioMAP Diversity Plus: KF3CT Assay for urokinase plasminogen activator (uPA) Biomarker Activity (AID 2283075); settings: primary human keratinocytes with fibroblasts; actives raise or lower the signal
In short: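 Values derive from bidirectional fitting against DMSO controls. Keratinocyte/foreskin fibroblast co-cultures received chemical; 24 h later uPA was detected by ELISA, with SRB total-protein staining in parallel wells for overt cytotoxicity.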

CD40, CD40 (gene 958) = assay: BSK_LPS_CD40: BioMAP Diversity Plus: LPS Assay for CD40 Biomarker Activity (AID 2283076); settings: primary human HUVEC with PBMC; actives raise or lower the signal
In short: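 Cells were dosed, incubated 24 h, then assayed for CD40 by ELISA. Gain or loss of signal was analysed relative to DMSO controls. The culture paired human umbilical vein endothelium with peripheral blood mononuclear cells.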

[15] = read-out: E-selectin (Homo sapiens) (UniProt P16581); assay: BSK_LPS_Eselectin: BioMAP Diversity Plus: LPS Assay for Eselectin Biomarker Activity (AID 2283077); settings: primary human HUVEC with PBMC; actives raise or lower the signal
In short: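 Primary human vascular co-culture (endothelium plus PBMC) was dosed with chemical, then E-selectin quantified by ELISA at 24 h. Endpoint values derive from bidirectional curve fitting relative to DMSO.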

[16] = BSK_LPS_SRB: Viability Assessment in the BioMAP Diversity Plus: LPS Assay (AID 2283079); settings: primary human HUVEC with PBMC;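 note: total protein by sulforhodamine B absorbance as a cytotoxicity measure; measured one day after compound addition; fitted in both directions against DMSO so loss or gain of signal counts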
In short: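 Readout is SRB absorbance at 560 nm (0.1% stain, TCA-fixed parallel cultures) as a total-protein cytotoxicity measure. Cells: primary human umbilical vein endothelium plus peripheral blood mononuclear cells, 24 h after chemical exposure; DMSO served as baseline.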

[17] = read-out: Interleukin-1 alpha (IL1a), IL1A (gene 3552); assay: BSK_LPS_IL1a: BioMAP Diversity Plus: LPS Assay for Interleukin-1 alpha (IL1a) Biomarker Activity (AID 2283080); settings: primary human HUVEC with PBMC; actives raise or lower the signal
In short: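 ELISA read-out of IL-1 alpha from a human primary vascular co-culture (endothelium plus PBMC) under LPS, sampled 24 hours post-dosing. Activity was fitted in both directions relative to DMSO controls.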

[18] = read-out: Monocyte Chemoattractant Protein-1 (MCP1), CCL2 (gene 6347); assay: BSK_LPS_MCP1: BioMAP Diversity Plus: LPS Assay for Monocyte Chemoattractant Protein-1 (MCP1) Biomarker Activity (AID 2283081); settings: primary human HUVEC with PBMC; actives raise or lower the signal;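 for AC50: co-culture stimulated with LPS; secreted MCP-1 protein quantified by ELISA in culture supernatant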
In short: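 Human endothelial–PBMC co-cultures were dosed with chemical, then LPS-driven MCP-1 levels were quantified by ELISA at 24 h. Activity in either direction was fitted versus DMSO negative control.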

Measured: AC50

E-selectin (Homo sapiens), sequence (P16581 whole entry, looked up): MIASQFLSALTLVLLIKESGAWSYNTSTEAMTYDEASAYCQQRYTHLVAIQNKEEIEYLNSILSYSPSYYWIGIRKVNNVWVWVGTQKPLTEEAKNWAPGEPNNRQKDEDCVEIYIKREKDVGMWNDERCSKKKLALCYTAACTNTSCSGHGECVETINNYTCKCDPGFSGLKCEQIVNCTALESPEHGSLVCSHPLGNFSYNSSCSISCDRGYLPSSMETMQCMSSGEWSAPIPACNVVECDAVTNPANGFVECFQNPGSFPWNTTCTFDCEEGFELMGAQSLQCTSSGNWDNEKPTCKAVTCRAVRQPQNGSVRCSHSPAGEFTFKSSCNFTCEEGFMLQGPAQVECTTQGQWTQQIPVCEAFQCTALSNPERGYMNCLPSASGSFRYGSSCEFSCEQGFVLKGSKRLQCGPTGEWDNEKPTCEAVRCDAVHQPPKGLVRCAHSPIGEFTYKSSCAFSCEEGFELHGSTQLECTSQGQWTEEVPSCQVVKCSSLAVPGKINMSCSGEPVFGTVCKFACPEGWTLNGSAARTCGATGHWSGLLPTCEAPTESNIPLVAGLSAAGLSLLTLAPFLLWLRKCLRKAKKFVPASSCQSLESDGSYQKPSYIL

C=C(C)C(=O)O[C@H]1C[C@@H]2CC[C@@]1(C)C2(C)C
inactive: [11]
active: [1] 20 µM | [2] 34.8 µM | [3] 34.8 µM | [4] 26.4 µM | [5] 12.8 µM | [6] 28.8 µM | [7] 16.9 µM | [8] 14.6 µM | [9] 20 µM | [10] 10.2 µM | [12] 12.8 µM | [13] 20 µM | [14] 13.8 µM | CD40, CD40 (gene 958) 27.8 µM | [15] 29.6 µM | [16] 30.4 µM | [17] 25.8 µM | [18] 31.1 µM

CCCCC(CC)COCCC#N (stereo not given)
active: [1] 20 µM | [7] 5.08 µM | [18] 0.016 µM
inactive: [2] | [3] | [5] | [6] | [8] | [9] | [10] | [11] | [12] | [13] | [14] | CD40, CD40 (gene 958) | [15] | [16] | [17]

Nc1cc([N+](=O)[O-])ccc1O
active: [2] 1.88 µM
inactive: [1] | [2] | [3] | [5] | [6] | [7] | [8] | [9] | [10] | [12] | [13] | [14] | CD40, CD40 (gene 958) | [15] | [16] | [17] | [18]
